Shown is part of a subset that was picked to be rich in hits.
Chlamy TAG = algal TAG accumulation induction; AID 1159537; 0.84% of 44,000 active; calls only at 10 µM (by protocol); Chlamydomonas reinhardtii TAG, Nile Red fluorescence, 72 h; call rule not given here;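 also: hits raise Nile Red signal meaning more stored TAG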
An asterisk follows results filed as active; i = inactive; + = active, no number.

SMILES	Chlamy TAG
Cc1cc(I)ccc1S(=O)(=O)NCCCN1CCOCC1	+
C/C(=C\c1ccccc1)CN1CCN(C)CC1	+
N/C(=C\C(=O)c1cccs1)C(Cl)(Cl)Cl	i
COc1ccc(N/C=C(/C#N)c2nc(-c3cccs3)cs2)cc1	i
CC(C)(C)N1C(=O)c2ccc(C(=O)Nc3ccc([N+](=O)[O-])cc3Cl)cc2C1=O	i
CCC(C(=O)Nc1ccc(C)cc1Br)c1ccccc1 (stereo not drawn)	i
Cc1ccc(S(=O)(=O)N(c2ccccc2C)C(F)F)cc1	i
N#CC(=CNc1ccccc1)c1nc(-c2cccc([N+](=O)[O-])c2)cs1	i
CCOc1ccccc1NC(=O)CN(c1ccc(OC)c(OC)c1)S(C)(=O)=O	i
CCOc1ccccc1N1CCN(C(=O)C2CCN(CC3CCCCC3)CC2)CC1	i
Cc1cccc(-c2cc(NC(=O)c3ccc([N+](=O)[O-])cc3)n[nH]2)c1	+
COc1cccc(NC(=O)C2CCN(C(=O)c3ccc(F)cc3)CC2)c1	i
CCOc1ccccc1C(=O)NC1CC1	+
CCCC(=O)Nc1ccc(NC(=O)c2ccc(Br)cc2)cc1	i
CN1CCN(Cc2ccc(-c3ccccc3Cl)o2)CC1	+
Cc1ccc(C(=O)NC2CCCCC2)cc1Br	i
Cc1c(NC(=O)c2cccc(Br)c2)c(=O)n(-c2ccccc2)n1C	i
Cc1ccc(-c2nc3ncccc3o2)cc1NC(=O)c1cccc([N+](=O)[O-])c1	i
O=C1CC(c2ccccc2)Sc2nc(-c3ccc([N+](=O)[O-])cc3)nn21 (stereo not drawn)	i
O=C(Nc1ccc2c(c1)OCO2)c1ccc2c(c1)OCO2	i
COc1cc([N+](=O)[O-])ccc1NC(=O)c1ccc(C)o1	i
Cc1ccc(C(=O)c2ccc(N3CCCC3)c([N+](=O)[O-])c2)cc1	i
COc1ccc(-c2cc(C(=O)NCc3ccccn3)c3ccccc3n2)cc1	i
Cc1cccc(C(=O)Nc2sc(C)c(C)c2C(=O)O)c1	i
O=C(CCCc1ccccc1)NC1C2CC3CC(C2)CC1C3 (stereo not drawn)	i
SMILES	Chlamy TAG
Clc1cc(Br)ccc1OCCCN1CCOCC1	+
CC(=O)C1=C(C)NC(SCC(=O)c2ccc([N+](=O)[O-])cc2)=C(C#N)C1c1cccc(C)c1 (stereo not drawn)	i
CC(=O)Nc1ccc(S(=O)(=O)N2CCN(c3ccccc3[N+](=O)[O-])CC2)cc1	i
C=C(C)CN(CC)C1CCN(Cc2ccccc2)CC1	i
CN1CCN(CC#CC=C(c2ccccc2)c2ccccc2)CC1	+
O=C(Nc1ccc(Br)cc1F)c1c(F)c(F)c(F)c(F)c1F	i
CC(=O)N(C1=C(N2CCCC2)C(=O)c2ccccc2C1=O)c1cccc(Cl)c1	i
Cc1ccc(S(=O)(=O)N2CCCC(C(=O)Nc3ccc(C)c(C)c3)C2)cc1 (stereo not drawn)	i
COc1cc([N+](=O)[O-])ccc1NS(=O)(=O)c1ccc(NC(C)=O)cc1	i
CC(CNC(=O)c1ccc(F)cc1)CN(C)C (stereo not drawn)	i
C(#CC1CC1)CN1CCOCC1	i
O=C(C1CCN(Cc2ccccc2O)CC1)N(CCO)Cc1ccccc1	i
COc1ccc(CCNC(=O)c2ccc(N3CCOCC3)c([N+](=O)[O-])c2)cc1OC	i
COc1cc(C)c(CN2CCN(Cc3ccc4c(c3)OCO4)CC2)cc1C	+
OC(COc1ccccc1Br)CN1CCOCC1 (stereo not drawn)	i
CC(=O)N1CCN(c2c(Cl)cccc2[N+](=O)[O-])CC1	i
COc1cc(C(=O)Nc2ccc(S(=O)(=O)NC(C)=O)cc2)cc(OC)c1OC	i
C1CCN(C2CCN(C3C4CC5CC(C4)CC3C5)CC2)CC1 (stereo not drawn)	i
Cc1cc(NCc2ccccc2)nc(-c2ccccc2O)n1	i
O=C(Nc1ccc(N2CCN(C(=O)c3ccccc3)CC2)cc1)c1ccc(Cl)cc1Cl	+
CC1(C)CC(NC(=O)C(Cl)Cl)CC(C)(CNC(=O)C(Cl)Cl)C1 (stereo not drawn)	i
NC(=O)c1cc(-c2ccccc2)sc1NC(=O)c1ccc(OC(F)F)cc1	+
COc1ccc(C(=O)N2CCCCC2C)cc1OC (stereo not drawn)	i
Cc1cc(S(=O)(=O)NCc2cccnc2)c(C)cc1Br	i
CCN(CC)/C(=C/C(=O)c1cccc([N+](=O)[O-])c1)c1ccccc1	i
SMILES	Chlamy TAG
O=C(Nc1ccc2c(c1)OCCO2)c1ccccc1SCc1ccc(F)cc1	i
Cc1ccc(OCCN2CCCC2)cc1C	i
COc1cccc(N(CC(=O)Nc2ccc(I)cc2)S(C)(=O)=O)c1	i
Cc1c(N/C=C/C(=O)c2cccs2)c(=O)n(-c2ccccc2)n1C	+
O=C(Nc1cccnc1)c1ccc(S(=O)(=O)c2ccc(Cl)cc2)cc1	+
CCN1CCN(Cc2ccc(-c3ccccc3[N+](=O)[O-])o2)CC1	i
CC(C(=O)NCc1cccnc1)N(c1ccccc1)S(C)(=O)=O (stereo not drawn)	i
Cc1nc2ccc(NC(=O)Nc3ccc(N(C)C)cc3)cc2nc1C	i
Fc1cccc(F)c1CN1CCN(C/C=C/c2ccccc2)CC1	i
O=C(CSc1nc2sc3c(c2c(=O)[nH]1)CCCC3)NCc1cccnc1	i
COc1cc(C(=O)Nc2cccc(NC(=O)c3ccccc3)c2)cc(OC)c1OC	i
COc1ccc(Nc2ncnc3scc(-c4ccc(C)cc4)c23)cc1	i
CC(C)(C)c1ccc(OCC(O)CN)cc1 (stereo not drawn)	i
Cc1cc(Cl)c(OCCn2ccnc2)c(Br)c1	+
COc1ccc(-c2nc3cc(NC(=O)c4ccccc4)ccc3o2)cc1	i
CC(C)=CCC/C(C)=C/CN1CCCN(C)CC1	i
O=C(CCN1C(=O)c2ccc([N+](=O)[O-])cc2C1=O)Nc1cc(Cl)ccc1C(=O)O	i
COc1cccc(CN2CCCN(C)CC2)c1	i
C(#CC12CC3CC(CC(C3)C1)C2)CN1CCOCC1	+
Cc1ccc(C(=O)Nc2ccc(I)cc2C)cc1C	i
CN1CCCN(Cc2ccc([N+](=O)[O-])o2)CC1	+
Cc1ccc([N+](=O)[O-])cc1NC(=O)C1CC(O)CN1C(=O)Oc1ccccc1 (stereo not drawn)	i
COc1ccc(C(=O)Nc2sc3c(c2C(N)=O)CCC(C)C3)c(OC)c1 (stereo not drawn)	+
O=C(Nc1ccc([N+](=O)[O-])cc1)c1cccc(S(=O)(=O)N(CCO)CCO)c1	i
CC(C)c1ccc(CN(C)C2CCN(C)CC2)cc1	i
SMILES	Chlamy TAG
COc1ccc(/C=C(/NC(=O)c2ccco2)C(=O)Nc2cccc(Br)c2)cc1	i
O=C1C(=O)N(Cc2cccnc2)C(c2ccc(Cl)cc2)C1=C(O)c1ccccc1 (stereo not drawn)	i
OC(CNCCc1ccccc1)c1ccccc1 (stereo not drawn)	+
O=C1c2ccccc2C(=O)N1CCc1nc2ccccc2c(=O)n1-c1ccc(F)cc1	i
CCN(CC)C(=O)CN(c1cccc(Cl)c1Cl)S(C)(=O)=O	i
COc1cc(CN2CCN(Cc3ccccc3F)CC2)cc(OC)c1OC	i
